Calls of active or inactive are those of the source. Unless noted, how the calls were made is not given here.
Tests used:
[1] = resazurin metabolic signal in HepG2 cells – cell-based, resazurin fluorescence, 24 h, PK04 Diversity Set, profiling panel (AID 1172); conditions: HepG2 viability, higher = more signal
[2] = budding yeast growth changes without added modifier – OD600, strain BY4716, 24 h, basal condition, primary screen (AID 1173); conditions: S. cerevisiae BY4716 growth, OD600, 24 h; higher = more signal, called active from +8 up or from −8 down
[3] = viability profiling in MM1S myeloma cells – cell-based, resazurin fluorescence, basal, 24 h, PK04 Diversity Set, profiling panel (AID 1174); conditions: higher = more signal, called active from +8 up or from −8 down;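 further: MM1S multiple myeloma cell line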
[4] = target: Dihydroorotate dehydrogenase (quinone), mitochondrial (Plasmodium falciparum (isolate 3D7)) (UniProt Q08210); assay: inhibition of P. falciparum DHODH – biochemical, C-terminal His tag, absorbance 600 nm, primary screen (AID 1175); conditions: PfDHODH enzyme, DCIP absorbance 600 nm; higher = more signal, called active from +8 up or from −8 down;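 further: recombinant parasite enzyme with a five histidine tag at its C terminus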
Sequence of Dihydroorotate dehydrogenase (quinone), mitochondrial (Plasmodium falciparum (isolate 3D7)) (Q08210 whole entry, looked up): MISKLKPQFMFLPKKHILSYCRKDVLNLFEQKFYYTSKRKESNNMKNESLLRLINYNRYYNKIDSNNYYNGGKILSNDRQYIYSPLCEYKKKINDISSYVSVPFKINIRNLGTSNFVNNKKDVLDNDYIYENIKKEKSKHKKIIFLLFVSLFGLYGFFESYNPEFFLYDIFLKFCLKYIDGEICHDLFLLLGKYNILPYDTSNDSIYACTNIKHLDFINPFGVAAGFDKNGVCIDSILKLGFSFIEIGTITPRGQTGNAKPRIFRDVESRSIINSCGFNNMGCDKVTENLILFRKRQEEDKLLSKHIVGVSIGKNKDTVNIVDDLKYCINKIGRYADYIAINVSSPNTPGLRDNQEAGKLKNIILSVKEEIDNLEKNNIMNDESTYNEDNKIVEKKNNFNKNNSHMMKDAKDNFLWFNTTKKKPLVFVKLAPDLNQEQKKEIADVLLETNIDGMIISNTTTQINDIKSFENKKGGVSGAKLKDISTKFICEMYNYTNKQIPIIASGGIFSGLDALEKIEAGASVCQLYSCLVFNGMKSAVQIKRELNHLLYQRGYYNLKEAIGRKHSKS

[5] = inhibition of PAO1 biofilm formation – strain PAO1, LB-PBS medium, absorbance 600 nm, primary screen (AID 1176); conditions: P. aeruginosa PAO1 growth/biofilm, A600, 12 h; higher = more signal
[6] = growth modulation of vineyard yeast isolate – strain RM11-1a, OD600, basal, 24 h, primary screen (AID 1177);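 further: cultures grown under basal conditions with no added stressor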; conditions: S. cerevisiae RM11-1a growth, OD600, 24 h; higher = more signal, called active from +8 up or from −8 down
[7] = growth of efflux-deficient E. coli DRC39 – strain DRC39, OD650, 24 h, E. coli filamentation inducers, primary screen (AID 1178);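 further: growth measured as culture turbidity by optical density at 650 nm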; conditions: E. coli DRC39 acrAB, higher = more signal, called active from +8 up or from −8 down
[8] = growth of efflux-deficient E. coli DRC39 – strain DRC39, OD650, 48 h, E. coli filamentation inducers, primary screen (AID 1179);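 further: screen aims at cell division blockers that make cells filament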; conditions: E. coli DRC39 delta-acrAB growth, higher = more signal, called active from +8 up or from −8 down
[9] = viability profiling in RPMI8226 myeloma cells – cell-based, resazurin fluorescence, basal, 24 h, PK04 Diversity Set, profiling panel (AID 1180); conditions: higher = more signal;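 further: RPMI8826 multiple myeloma cell line at 5000 cells per well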
[10] = target: E3 ubiquitin-protein ligase XIAP (Homo sapiens) (UniProt P98170); assay: small molecules binding XIAP protein – biophysical, small-molecule microarray, fluorescence 635 nm, primary screen (AID 1181); conditions: higher = more signal;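 further: score merges 667 nm emission and signal to noise over triplicate slides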
Sequence of E3 ubiquitin-protein ligase XIAP (Homo sapiens) (P98170 whole entry, looked up, the tested form may be a part): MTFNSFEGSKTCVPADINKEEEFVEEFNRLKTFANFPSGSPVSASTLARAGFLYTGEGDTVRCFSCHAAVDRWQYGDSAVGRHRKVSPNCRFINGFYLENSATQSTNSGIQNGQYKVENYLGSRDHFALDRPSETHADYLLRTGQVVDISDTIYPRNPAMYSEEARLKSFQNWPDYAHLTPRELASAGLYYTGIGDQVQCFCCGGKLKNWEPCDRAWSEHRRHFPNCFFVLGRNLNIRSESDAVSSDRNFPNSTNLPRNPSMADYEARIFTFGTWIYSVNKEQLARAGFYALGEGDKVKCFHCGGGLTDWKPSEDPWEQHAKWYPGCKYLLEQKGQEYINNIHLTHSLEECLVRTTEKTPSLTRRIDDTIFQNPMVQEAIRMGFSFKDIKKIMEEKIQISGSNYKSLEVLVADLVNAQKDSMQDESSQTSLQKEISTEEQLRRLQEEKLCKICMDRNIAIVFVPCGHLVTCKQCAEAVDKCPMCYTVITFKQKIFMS

[11] = tested on: XIP peptide (Xip251-270) binding; assay: XIP fragment 251-270 binding compounds – biochemical, small-molecule microarray, fluorescence 635/667 nm, 0.1 µg/mL protein, primary screen (AID 1182); conditions: fluorescent protein binding, 635 nm, higher = more signal, called active from +8 up or from −8 down
[12] = tested on: XIP peptide (Xip251-270); assay: compounds binding XIP fragment 251-270 – biochemical, small-molecule microarray, fluorescence 635/667 nm, 0.5 µg/mL protein, primary screen (AID 1183); conditions: fluorescence 635 nm, higher = more signal
[13] = blood-stage malaria parasite viability loss – strain 3D7, DAPI fluorescence, 100 nL, primary screen (AID 1184);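 further: parasites grown inside human red blood cells in medium with human serum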; conditions: P. falciparum 3D7 growth, 3 d, higher = more signal
[14] = target: Homeobox protein Hox-A13 (Mus musculus) (UniProt Q62424); assay: disruptors of Hoxa13 oligonucleotide interaction – biochemical, fluorescence polarization, labeled oligonucleotide, primary screen (AID 1185); conditions: Hoxa13:DNA binding, 15 min, higher = more signal, called active from +8 up or from −8 down
Sequence of Homeobox protein Hox-A13 (Mus musculus) (Q62424 whole entry, looked up): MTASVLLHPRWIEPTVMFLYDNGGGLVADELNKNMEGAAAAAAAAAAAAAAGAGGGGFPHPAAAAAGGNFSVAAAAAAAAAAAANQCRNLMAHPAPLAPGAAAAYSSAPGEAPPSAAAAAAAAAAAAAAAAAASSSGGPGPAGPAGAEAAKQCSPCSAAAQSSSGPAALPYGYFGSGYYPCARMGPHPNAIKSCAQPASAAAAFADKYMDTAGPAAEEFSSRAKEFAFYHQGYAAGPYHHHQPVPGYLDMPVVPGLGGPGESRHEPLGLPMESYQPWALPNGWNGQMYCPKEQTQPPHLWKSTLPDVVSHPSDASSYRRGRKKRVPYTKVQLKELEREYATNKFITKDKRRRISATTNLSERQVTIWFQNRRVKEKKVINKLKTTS

[15] = blockers of DNA damage checkpoint Chk1 activation – imaging, HeLa, hydroxyurea, phospho-Chk1 antibody, percent positive cells, primary screen (AID 1186); conditions: hydroxyurea-induced phospho-Chk1 immunofluorescence imaging, higher = more signal
[16] = blockers of DNA damage checkpoint Chk1 activation – imaging, HeLa, hydroxyurea, phospho-Chk1 nuclear intensity, primary screen (AID 1187); conditions: hydroxyurea-induced phospho-Chk1 immunofluorescence imaging, higher = more signal

SMILES | z-score [1] | z-score [2] | z-score [3] | composite z-score [4] | z-score [5] | z-score [6] | z-score [7] | z-score [8] | z-score [9] | composite z-score [10] | composite z-score [11] | composite z-score [12] | z-score [13] | z-score [14] | z-score [15] | z-score [16]
CC(C)C[C@@H]1NC(=O)[C@H]2C[C@@H](C(=O)NCCCCCNC(=O)CS)[C@@H](c3ccc(O)cc3)N2C1=O | -2.15 | 0.131 (inactive) | -0.297 (inactive) | 0.204 (inactive) | 0.767 (inactive) | 0.665 (inactive) | -0.117 (inactive) | -0.942 (inactive) | -0.57 | -0.0577 | 0.563 (inactive) | 0.692 | -0.92 | -3.85 (inactive) | -0.37 (inactive) | -0.291 (inactive)
CC(C)(C)OC(=O)CC[C@]1(C(=O)N2CCOCC2)N=C(c2ccc(OCCCO)cc2)O[C@H]1c1ccccc1CN=[N+]=[N-] | 0.125 | -0.0255 (inactive) | -0.362 (inactive) | -0.0668 (inactive) | 1.78 (inactive) | -0.459 (inactive) | 0.565 (inactive) | 0.088 (inactive) | 0.0933 | 0.0159 | 0.518 (inactive) | 0.792 | -1.79 | -6.05 (inactive) | -0.0845 (inactive) | -0.314 (inactive)
Cc1ccc(S(=O)(=O)N2[C@@H](c3ccccc3)C(C(=O)O)=CC[C@H]2c2ccc(C#N)cc2)cc1 | -0.847 | -0.647 (inactive) | -1.35 (inactive) | 0.0114 (inactive) | 0.0794 (inactive) | 0.11 (inactive) | -0.674 (inactive) | -0.841 (inactive) | -1.28 | 0.15 | 0.556 (inactive) | 0.848 | -1.26 | -6.06 (inactive) | 0.0247 (inactive) | -0.206 (inactive)
[N-]=[N+]=Nc1ccccc1[C@@H]1OC(c2ccc(OCCCO)cc2)=N[C@]1(Cc1ccccc1)C(N)=O | 1.2 | -0.821 (inactive) | -0.622 (inactive) | 0.474 (inactive) | -0.0558 (inactive) | 1.19 (inactive) | 0.673 (inactive) | 0.481 (inactive) | -0.589 | 0.0838 | 0.0123 (inactive) | 0.0246 | -2.06 | -5.43 (inactive) | -0.707 (inactive) | -0.543 (inactive)
C=C(/C(=C/C[C@@H](OC(C)=O)c1ccccc1OCCO)c1cc(C(=O)OC)ccc1OC)C(C)C | 0.862 | -1.18 (inactive) | -0.296 (inactive) | -1.22 (inactive) | 0.0478 (inactive) | 0.508 (inactive) | 1.62 (inactive) | 1.04 (inactive) | 0.676 | -0.323 | 0.988 (inactive) | 0.839 | -2.8 | -4.71 (inactive) | 0.689 (inactive) | 0.766 (inactive)
C=CCC(OC(C)=O)[C@@H]1[C@@H](N(Cc2ccc(-c3cccc(C(F)(F)F)c3)o2)C(=O)Cc2ccc(F)cc2)c2cc(OCCCO)ccc2N1C(=O)c1ccc2ccccc2c1 (stereo partly drawn) | 0.589 | -0.382 (inactive) | 0.81 (inactive) | -1.26 (inactive) | -0.194 (inactive) | -0.423 (inactive) | 0.227 (inactive) | 0.369 (inactive) | 0.934 | -0.224 | -0.502 (inactive) | -0.669 | -0.681 | -1.3 (inactive) | 0.627 (inactive) | 0.835 (inactive)
O=C1c2ccccc2[C@@]2(Cc3ccccc3N(Cc3ccccc3)C2=O)[C@H](c2ccc(CO)cc2)N1Cc1ccccc1 | -0.739 | -0.773 (inactive) | -0.851 (inactive) | -2.87 (inactive) | 0.0714 (inactive) | -0.153 (inactive) | -0.0466 (inactive) | -0.0261 (inactive) | -0.982 | -0.0525 | -0.348 (inactive) | -0.283 | 1.37 | -0.928 (inactive) | 0.306 (inactive) | 0.435 (inactive)
CCOC(=O)C[C@H]1[C@H](OC(=O)c2ccc(-c3ccccc3)cc2)[C@@H](NC(=O)c2ccc3ccccc3c2)c2cc(OCCCO)ccc2N1C(=O)c1ccccc1 | -0.491 | 1.31 (inactive) | -0.483 (inactive) | 0.622 (inactive) | 0.055 (inactive) | 1.13 (inactive) | -0.0319 (inactive) | -0.0532 (inactive) | -0.221 | 0.0454 | 0.377 (inactive) | -0.0506 | -0.633 | -1.35 (inactive) | 0.0034 (inactive) | 0.241 (inactive)
COc1cc2c(cc1O)C(C1CC1)N(Cc1ccc([N+](=O)[O-])o1)CC2 (stereo not drawn) | -0.145 | -1.49 (inactive) | -0.0144 (inactive) | -4.24 (inactive) | 0.0898 (inactive) | -0.346 (inactive) | -0.698 (inactive) | -0.821 (inactive) | 0.211 | 0.234 | 0.402 (inactive) | 0.315 | -0.993 | -6.04 (inactive) | -0.0479 (inactive) | 0.125 (inactive)
CC(C)C[C@@H]1NC(=O)C([C@@H](C)OCc2ccccc2)NC(=O)[C@@]23C(=O)N[C@@H](Cc4ccccc4)C2[C@H](C)[C@@]2(C)O[C@H]2C3/C=C/CC/C=C/CNC1=O (stereo partly drawn) | 0.536 | -1.78 (inactive) | -0.0218 (inactive) | -0.485 (inactive) | 0.261 (inactive) | -0.435 (inactive) | 1.64 (inactive) | 0.212 (inactive) | -0.417 | -0.144 | -0.0755 (inactive) | 0.677 | -3.08 | -6.51 (inactive) | -0.799 (inactive) | -0.574 (inactive)
COC(=O)[C@]1(CO)N=C(c2ccc(OCCCO)cc2)O[C@@H]1c1ccccc1CN=[N+]=[N-] | -0.318 | 0.443 (inactive) | -0.529 (inactive) | 0.415 (inactive) | -0.677 (inactive) | -0.299 (inactive) | -0.246 (inactive) | 0.321 (inactive) | -0.15 | -0.21 | 0.495 (inactive) | -0.116 | -0.217 | -5 (inactive) | -0.33 (inactive) | -0.658 (inactive)
CC1(C)OC[C@@]23C=C(Br)[C@@H](C[C@H]12)[C@@]1(CO1)C3=O | -0.0972 | -1.2 (inactive) | 0.0059 (inactive) | 0.253 (inactive) | -0.0582 (inactive) | 0.617 (inactive) | -0.509 (inactive) | -0.457 (inactive) | 0.325 | -0.02 | -0.319 (inactive) | 0.0841 | 1.96 | 0.26 (inactive) | -0.54 (inactive) | -0.682 (inactive)
[N-]=[N+]=NCc1ccccc1C[C@@]1(C(=O)O)N=C(c2ccc(OCCCO)cc2)O[C@@H]1c1ccccc1CN=[N+]=[N-] | 1.86 | -4 (inactive) | 0.781 (inactive) | -1.62 (inactive) | -0.608 (inactive) | -0.916 (inactive) | 0.274 (inactive) | 0.697 (inactive) | 1.03 | 0.209 | 0.673 (inactive) | 0.512 | 0.107 | -5.11 (inactive) | -0.199 (inactive) | -0.026 (inactive)
CCOC(=O)C1=CC[C@@H](c2ccccc2)N(S(=O)(=O)c2ccc(C)cc2)[C@H]1C#N | 0.145 | -0.134 (inactive) | -1.08 (inactive) | -3.15 (inactive) | 0.518 (inactive) | 0.0553 (inactive) | -1.01 (inactive) | 0.27 (inactive) | -0.99 | 0.129 | 0.452 (inactive) | 0.839 | -0.712 | -3.58 (inactive) | 0.584 (inactive) | 0.373 (inactive)
N#Cc1ccc(C(O)C2C=CC3C(=O)NC(=O)C3N2Nc2ccccn2)cc1 (stereo not drawn) | -1.62 | -0.055 (inactive) | -0.601 (inactive) | -0.127 (inactive) | 0.791 (inactive) | -1.57 (inactive) | 0.0007 (inactive) | 1.25 (inactive) | -0.353 | -0.0536 | -0.108 (inactive) | 0.669 | -0.557 | -1.11 (inactive) | -0.0275 (inactive) | 0.114 (inactive)
CCOC(=O)C1=CC[C@@H](c2ccccc2)N(S(=O)(=O)C[Si](C)(C)C)[C@H]1c1ccccc1 | 0.128 | 0.945 (inactive) | -0.013 (inactive) | 0.407 (inactive) | 0.257 (inactive) | -0.42 (inactive) | -0.618 (inactive) | -1.59 (inactive) | 0.343 | -0.125 | 0.127 (inactive) | 0.704 | -1.86 | -1.35 (inactive) | 0.587 (inactive) | 0.496 (inactive)
C[N+](C)(C)CCCCCCNC(=O)[C@H]1C[C@H]2C(=O)NCC(=O)N2[C@H]1c1cccc(OCCO)c1 | 0.547 | -0.316 (inactive) | -0.0342 (inactive) | -0.97 (inactive) | -0.0743 (inactive) | 0.254 (inactive) | -0.129 (inactive) | -0.285 (inactive) | -0.252 | 0.0402 | 1.32 (inactive) | 0.695 | 0.138 | -3.97 (inactive) | 0.145 (inactive) | 0.136 (inactive)
CCCCN1CC=CC23O[C@@H]4C=CCOC(=O)[C@@H]4[C@H]2C(=O)N(CCO)[C@@H]3C1=O (stereo partly drawn) | -0.394 | 1.31 (inactive) | -0.202 (inactive) | -0.161 (inactive) | -0.208 (inactive) | -0.322 (inactive) | 0.233 (inactive) | 0.109 (inactive) | -0.236 | -0.239 | 0.64 (inactive) | -0.964 | 1.12 | -3.84 (inactive) | -0.338 (inactive) | -0.424 (inactive)

Reference: PubChem BioAssay
